From PubChem BioAssay
A selection: hits, their analogues and other compounds. The true share with any hit is near 4.1%.
M18AAP inhibitor – PfM18AAP inhibitors, malaria aminopeptidase, primary screen, biochemical, QFRET, recombinant enzyme; M18 aspartyl aminopeptidase (Plasmodium falciparum 3D7); H-Glu-NHMec fluorogenic cleavage; inhibition, % at 7.35 µM; 1.2% of 290,000 active; AID 1822, 2009;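 active = inhibition above the campaign mean inhibition over all tested compounds plus 3 SD, cut at about 28% in these data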;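 note: 0% = plate median of test compound wells and 100% = 2 mM ZnCl2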
ALR inh – inhibitors of human ALR sulfhydryl oxidase, primary screen, biochemical, H2O2 detection, HRP-luminol luminescence, single point | 3.8% of 290,000 active | FAD-linked sulfhydryl oxidase ALR (Homo sapiens), P55789 | AID 485317, 2010 | purified ALR, DTT oxidation | inhibition, % (test concentration not listed);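 active = mean replicate inhibition above about 79%, with every replicate also reaching it, limit read from the data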
Target sequence (P55789 whole entry, looked up): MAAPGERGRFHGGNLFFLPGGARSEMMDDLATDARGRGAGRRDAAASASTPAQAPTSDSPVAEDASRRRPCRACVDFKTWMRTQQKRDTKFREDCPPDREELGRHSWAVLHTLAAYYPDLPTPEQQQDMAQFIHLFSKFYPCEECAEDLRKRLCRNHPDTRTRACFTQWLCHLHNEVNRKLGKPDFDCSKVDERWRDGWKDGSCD
PolyA inh – polyadenylation inhibitors in yeast reporter cells, primary screen, luminescence, S. cerevisiae | S. cerevisiae SKY197-pL101 polyadenylation reporter, beta-gal luminescence; efflux-impaired pdr1/pdr3 knockout yeast; score 100 = 6 SD above DMSO | activity score, % at 12 µM | 0.02% of 300,000 active;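 active = lowest replicate activity score at least 50, where 100 means six control SD above control mean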;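 note: yeast exposed to compound for 9 h at 30 °C; higher score means more reporter readthrough which indicates perturbed polyadenylation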
IDE inh – human IDE inhibitors in live cells, primary screen, fluorescence polarization, HEK cells, FAbetaB substrate; AID 434962, 2010; inhibition, % at 5.59 µM; FAbetaB cleavage; 0.41% of 320,000 active; Insulin-degrading enzyme (Homo sapiens), P14735;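 active = percent inhibition above the average of all tested compounds plus 3 SD, set per screening campaign, cut at about 16% in these data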;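 note: IDE supplied by intact live HEK cells; FP after avidin binding of uncleaved biotin substrate so inhibition keeps polarization high; 0% = DMSO wells and 100% = 60 µM reference IDE inhibitor Ii1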
CaV13 ICDI inh – Primary screen for inhibitors of IQ motif and Ca2+-dependent inactivation inhibitor domain binding in CACNA1D, Förster resonance energy transfer in living cells, … | HEK cells, CFP/YFP FRET ICDI-IQ, plate reader, 10 min; percent FRET-ratio fall versus neutral wells | inhibition, % at 12.3 µM | 0.098% of 340,000 active | AID 743397;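 active = mean replicate inhibition of at least 30% and at least 1% of replicates passing that level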;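 note: 0% = median of the neutral control wells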
IDE act – human IDE activators in live cells, primary screen, fluorescence polarization, HEK cells, FAbeta-B substrate. Insulin-degrading enzyme (Homo sapiens), P14735. FAbeta-B cleavage; 0% vehicle, 100% cell-free pure enzyme wells. 0.073% of 340,000 active. activation, % at 5.96 µM;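 active = activation above the mean of all tested compounds plus 3 SD, set per screening campaign, cut at about 17% in these data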
* = called active by the depositor.

What do the screens show for `Cc1ccc(S(=O)(=O)NNC(=S)Nc2ccccc2)cc1`?
M18AAP inhibitor: 11; ALR inh: 99*; PolyA inh: 0; IDE inh: 1; IDE act: -7

Results for N#C/C(=C\c1ccco1)c1nc2ccccc2s1 ?
M18AAP inhibitor: 1; ALR inh: 14; PolyA inh: -14; IDE inh: 15; CaV13 ICDI inh: -7; IDE act: -6

How did CCC(CC)C(=O)N(C)c1c(C)nc2c(OCC=C(C)C)cccn12 do in these assays?
CaV13 ICDI inh: -7

Results for CCn1c(NCc2ccc(N(C)C)cc2)nc2ccccc21 ?
M18AAP inhibitor: -1; ALR inh: 50; PolyA inh: -2; IDE inh: 3; CaV13 ICDI inh: -7; IDE act: 3

What do the screens show for `Cc1cccc(N2CCN(C(=O)c3ccncc3)CC2C)c1` (centres undefined)?
M18AAP inhibitor: 0; ALR inh: 98*; PolyA inh: 18; IDE inh: 1; CaV13 ICDI inh: -4; IDE act: -4

How did CCNc1nc(OCCNS(=O)(=O)c2cc(C)ccc2C)nc(N(C)C)n1 do in these assays?
M18AAP inhibitor: -4; ALR inh: -1; PolyA inh: -8; IDE inh: 0; IDE act: 7

How did Cc1ccc(C(=O)NC(=S)NNC(=O)c2ccccc2[N+](=O)[O-])cc1 do in these assays?
M18AAP inhibitor: 23; ALR inh: 99*; IDE inh: 7; CaV13 ICDI inh: -5; IDE act: -8

Results for CCN1CCN(C(=O)CN2C(=O)COc3ccc(S(=O)(=O)N4CCOCC4)cc32)CC1 ?
M18AAP inhibitor: -1; ALR inh: -1; PolyA inh: 8; IDE inh: 10; CaV13 ICDI inh: -2; IDE act: -6

Results for COc1ccc(C(=O)COC(=O)CNC(=O)c2ccc(Cl)cc2Cl)c(OC)c1 ?
ALR inh: -2; PolyA inh: -7; IDE inh: 2; CaV13 ICDI inh: -6; IDE act: 4

What do the screens show for `Cc1cc(C)cc(NC(=S)Nc2ccccn2)c1`?
M18AAP inhibitor: 7; ALR inh: 97*; PolyA inh: -29; IDE inh: 5; IDE act: 1

How did COc1cc(C(=O)Nc2nnc(C3=COCCO3)o2)cc(OC)c1OC do in these assays?
M18AAP inhibitor: 5; ALR inh: -3; PolyA inh: 0; IDE inh: 1; CaV13 ICDI inh: -5; IDE act: 0

Results for COc1cccc(NC(=O)C2(C)CCN2CC2CCCCC2)c1 (centres undefined) ?
CaV13 ICDI inh: -6

How did CCc1ccccc1Nc1ccc(C(=O)O)cc1N do in these assays?
M18AAP inhibitor: 3; ALR inh: 99*; PolyA inh: 9; IDE inh: 2; IDE act: -4

What do the screens show for `COCC(=O)NNS(=O)(=O)c1ccccc1[N+](=O)[O-]`?
M18AAP inhibitor: -10; ALR inh: -10; PolyA inh: 18; IDE inh: 4; CaV13 ICDI inh: -5; IDE act: 1

What do the screens show for `NS(=O)(=O)c1ccc(-c2ccc(/C=N/Nc3ccc(C(=O)O)cc3)o2)cc1`?
M18AAP inhibitor: 24; ALR inh: 67; PolyA inh: -9; IDE inh: 3; CaV13 ICDI inh: -9; IDE act: -3

Results for CSc1ncc(-c2ccc(Cl)cc2)[nH]1 ?
M18AAP inhibitor: -2; ALR inh: 98*; PolyA inh: 6; IDE inh: 0; CaV13 ICDI inh: -2; IDE act: -4

What do the screens show for `CC(=O)Oc1ccc(Nc2ccccc2)cc1`?
M18AAP inhibitor: 10; ALR inh: 99*; PolyA inh: -13; IDE inh: -6; CaV13 ICDI inh: -16; IDE act: -1

What do the screens show for `COc1ccc(S(=O)(=O)C(C#N)c2nc3ccccc3nc2N2CCCC(C)C2)cc1` (centres undefined)?
M18AAP inhibitor: 3; ALR inh: -23; PolyA inh: -3; IDE inh: 2; IDE act: 2

What do the screens show for `Cc1ccc(F)cc1NC(=O)CSCc1nc2sc(C)c(C)c2c(=O)[nH]1`?
ALR inh: 97*; PolyA inh: -7; IDE inh: 7; CaV13 ICDI inh: -5; IDE act: 4

Results for O=C(O)[C@H]1CCCC[C@H]1C(=O)Nc1ccc(Nc2ccccc2)cc1 ?
M18AAP inhibitor: 2; ALR inh: 98*; PolyA inh: 7; IDE inh: 3; CaV13 ICDI inh: -4; IDE act: -1

What do the screens show for `Cc1cc(N)ccc1-c1cc2ccccc2oc1=O`?
M18AAP inhibitor: 1; ALR inh: 99*; PolyA inh: -6; IDE inh: 3; CaV13 ICDI inh: -11; IDE act: 8

Results for CCn1c(=NC(=O)CSC(C)=O)sc2cc(F)ccc21 ?
M18AAP inhibitor: 7; ALR inh: 98*; PolyA inh: 9; IDE inh: 12; IDE act: -3

What do the screens show for `CC(O)Cc1cn(CC(=O)N2CCN(C(=O)OC(C)(C)C)CC2)nn1` (centres undefined)?
M18AAP inhibitor: 3; ALR inh: -7; PolyA inh: -7; IDE inh: -3; CaV13 ICDI inh: -3; IDE act: 2

What do the screens show for `CC(C)C(=O)Nc1cccc(COc2ccc(CN(Cc3ccccc3)C(=O)OC(C)(C)C)cc2)c1`?
CaV13 ICDI inh: -5; IDE act: 3

Results for CCC(=O)Nc1ccc(NC(=S)NC(=O)c2oc3ccccc3c2C)cc1 ?
M18AAP inhibitor: 0; PolyA inh: -2; IDE inh: 1; CaV13 ICDI inh: -5; IDE act: 2

How did Cc1cc(NC(=S)N(Cc2ccc(Cl)cc2)Cc2ccc(C(=O)O)cc2)ccc1Cl do in these assays?
M18AAP inhibitor: -9; ALR inh: 2; PolyA inh: -3; IDE inh: -2; CaV13 ICDI inh: -5; IDE act: 3

Results for CC(C)NC(=O)C1(C)CSCC(=O)N1C1CCN(Cc2ccccc2)CC1 (centres undefined) ?
CaV13 ICDI inh: -6

How did O=C(CSCC(=O)N1CCCCC1)Nc1nc(-c2cccs2)cs1 do in these assays?
M18AAP inhibitor: -1; ALR inh: 96*; PolyA inh: 2; IDE inh: 5; CaV13 ICDI inh: -6; IDE act: -5

What do the screens show for `Fc1ccc2c(c1)C1OCCCC1C(c1ccccc1)N2` (centres undefined)?
M18AAP inhibitor: 9; ALR inh: 88*; PolyA inh: -11; IDE inh: 1; CaV13 ICDI inh: -21; IDE act: 2
